The target in experiment [1] is Mitogen-activated protein kinase kinase kinase kinase 4 (Homo sapiens) (UniProt O95819). The note with it: at 1 µM.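 Note: reported figure is an averaged inhibition value.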
Experiment [2] addresses Dual specificity mitogen-activated protein kinase kinase 1 (Homo sapiens) (UniProt Q02750). The following applies: at 0.1 µM.
Experiment [3] shares this target. The note with it: at 1 µM.
Experiment [4] deals with Misshapen-like kinase 1 (Homo sapiens) (UniProt Q8N4C8). The following applies: at 0.1 µM.
Misshapen-like kinase 1 (Homo sapiens), sequence (Q8N4C8 whole entry, looked up): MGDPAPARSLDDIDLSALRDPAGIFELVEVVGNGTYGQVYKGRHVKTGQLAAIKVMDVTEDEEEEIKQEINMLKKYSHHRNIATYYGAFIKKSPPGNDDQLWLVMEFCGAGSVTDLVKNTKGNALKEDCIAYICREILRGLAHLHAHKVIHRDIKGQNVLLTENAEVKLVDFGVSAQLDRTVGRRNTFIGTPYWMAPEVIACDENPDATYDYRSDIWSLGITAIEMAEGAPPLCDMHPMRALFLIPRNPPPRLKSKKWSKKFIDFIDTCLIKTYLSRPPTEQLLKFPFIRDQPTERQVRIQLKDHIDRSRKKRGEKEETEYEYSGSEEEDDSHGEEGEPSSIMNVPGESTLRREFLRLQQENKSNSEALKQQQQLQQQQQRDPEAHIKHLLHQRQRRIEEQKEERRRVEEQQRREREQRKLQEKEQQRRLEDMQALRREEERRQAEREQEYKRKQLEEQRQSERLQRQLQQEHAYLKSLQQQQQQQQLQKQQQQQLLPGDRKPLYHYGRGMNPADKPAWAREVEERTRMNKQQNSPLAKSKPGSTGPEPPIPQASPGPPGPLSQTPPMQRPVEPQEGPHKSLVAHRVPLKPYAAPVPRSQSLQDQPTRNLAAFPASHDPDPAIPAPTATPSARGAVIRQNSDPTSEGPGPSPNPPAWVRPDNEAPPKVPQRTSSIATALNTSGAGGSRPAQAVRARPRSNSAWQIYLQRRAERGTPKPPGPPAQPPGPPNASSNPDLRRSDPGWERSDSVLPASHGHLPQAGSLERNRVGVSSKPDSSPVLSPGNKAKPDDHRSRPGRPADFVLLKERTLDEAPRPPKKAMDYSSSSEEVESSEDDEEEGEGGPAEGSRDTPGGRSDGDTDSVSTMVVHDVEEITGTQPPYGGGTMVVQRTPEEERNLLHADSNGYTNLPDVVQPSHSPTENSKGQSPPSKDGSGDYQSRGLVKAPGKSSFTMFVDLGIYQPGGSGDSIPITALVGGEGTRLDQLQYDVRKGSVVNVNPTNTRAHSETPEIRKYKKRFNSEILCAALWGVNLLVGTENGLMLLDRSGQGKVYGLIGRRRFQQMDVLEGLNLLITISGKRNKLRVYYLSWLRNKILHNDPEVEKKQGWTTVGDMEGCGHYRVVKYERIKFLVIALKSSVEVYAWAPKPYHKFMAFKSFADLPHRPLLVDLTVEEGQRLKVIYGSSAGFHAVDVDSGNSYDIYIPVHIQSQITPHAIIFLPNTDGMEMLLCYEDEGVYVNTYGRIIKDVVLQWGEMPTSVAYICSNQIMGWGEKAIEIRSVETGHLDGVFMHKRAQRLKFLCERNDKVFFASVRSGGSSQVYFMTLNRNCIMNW
Experiment [5] shares this target. The following applies: at 1 µM.
The target in experiment [6] is T1, Serine/threonine-protein kinase 4 (Homo sapiens) (UniProt Q13043).
T1 sequence (whole entry): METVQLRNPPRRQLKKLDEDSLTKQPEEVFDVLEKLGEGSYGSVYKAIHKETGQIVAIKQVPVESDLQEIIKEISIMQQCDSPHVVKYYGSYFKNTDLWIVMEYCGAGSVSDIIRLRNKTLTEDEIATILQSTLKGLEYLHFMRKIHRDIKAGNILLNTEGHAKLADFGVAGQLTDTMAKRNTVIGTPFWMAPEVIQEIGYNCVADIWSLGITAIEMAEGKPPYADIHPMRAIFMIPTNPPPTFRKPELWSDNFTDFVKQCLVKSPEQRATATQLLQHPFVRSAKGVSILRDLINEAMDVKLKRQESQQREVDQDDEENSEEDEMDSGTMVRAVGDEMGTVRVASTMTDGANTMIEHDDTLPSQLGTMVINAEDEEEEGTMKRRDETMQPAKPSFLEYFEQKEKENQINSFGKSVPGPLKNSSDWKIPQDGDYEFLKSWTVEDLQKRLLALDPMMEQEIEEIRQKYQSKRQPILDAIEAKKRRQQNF
The note with it: at 0.1 µM.

Experiment [7] deals with T1, Serine/threonine-protein kinase 4 (Homo sapiens). The following applies: at 1 µM.
The target in experiment [8] is T2, Serine/threonine-protein kinase 3 (Homo sapiens) (UniProt Q13188).
T2 sequence (whole entry): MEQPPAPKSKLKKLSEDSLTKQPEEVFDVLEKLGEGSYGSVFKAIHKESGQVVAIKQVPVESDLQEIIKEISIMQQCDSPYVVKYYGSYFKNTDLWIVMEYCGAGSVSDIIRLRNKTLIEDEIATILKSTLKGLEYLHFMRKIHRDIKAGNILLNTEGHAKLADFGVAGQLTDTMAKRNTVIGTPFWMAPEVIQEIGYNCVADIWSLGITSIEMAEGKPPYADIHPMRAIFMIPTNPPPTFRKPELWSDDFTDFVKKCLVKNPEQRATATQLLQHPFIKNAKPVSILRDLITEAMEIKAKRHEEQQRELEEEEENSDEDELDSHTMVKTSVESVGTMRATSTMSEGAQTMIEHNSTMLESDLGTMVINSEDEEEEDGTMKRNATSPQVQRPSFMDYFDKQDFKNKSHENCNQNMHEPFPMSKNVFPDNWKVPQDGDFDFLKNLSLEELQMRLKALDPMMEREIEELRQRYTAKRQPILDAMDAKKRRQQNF
The note with it: at 0.1 µM.

Experiment [9] addresses T2, Serine/threonine-protein kinase 3 (Homo sapiens). The following applies: at 1 µM.
Experiment [10] has as its target Serine/threonine-protein kinase 26 (Homo sapiens) (UniProt Q9P289). The following applies: at 0.1 µM.

The source of these data is ChEMBL document CHEMBL1961873, “Compounds: GSK PKIS; Assays: Nanosyn kinase panel” (2012).

As usually defined, the inhibition is the change of the read-out against control, counted positive when it falls.

Dual specificity mitogen-activated protein kinase kinase 1 (Homo sapiens), sequence (Q02750 whole entry): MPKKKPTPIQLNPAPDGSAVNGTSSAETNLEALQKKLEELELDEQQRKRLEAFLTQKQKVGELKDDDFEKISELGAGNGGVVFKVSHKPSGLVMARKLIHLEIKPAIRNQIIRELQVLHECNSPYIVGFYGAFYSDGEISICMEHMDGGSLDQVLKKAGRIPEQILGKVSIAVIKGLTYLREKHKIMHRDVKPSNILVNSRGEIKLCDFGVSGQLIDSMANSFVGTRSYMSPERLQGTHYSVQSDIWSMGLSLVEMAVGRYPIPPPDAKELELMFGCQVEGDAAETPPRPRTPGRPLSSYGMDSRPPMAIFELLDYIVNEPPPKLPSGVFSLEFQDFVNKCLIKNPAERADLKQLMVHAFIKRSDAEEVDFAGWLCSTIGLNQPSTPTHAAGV
Mitogen-activated protein kinase kinase kinase kinase 4 (Homo sapiens), sequence (O95819 2-1239 limits assumed): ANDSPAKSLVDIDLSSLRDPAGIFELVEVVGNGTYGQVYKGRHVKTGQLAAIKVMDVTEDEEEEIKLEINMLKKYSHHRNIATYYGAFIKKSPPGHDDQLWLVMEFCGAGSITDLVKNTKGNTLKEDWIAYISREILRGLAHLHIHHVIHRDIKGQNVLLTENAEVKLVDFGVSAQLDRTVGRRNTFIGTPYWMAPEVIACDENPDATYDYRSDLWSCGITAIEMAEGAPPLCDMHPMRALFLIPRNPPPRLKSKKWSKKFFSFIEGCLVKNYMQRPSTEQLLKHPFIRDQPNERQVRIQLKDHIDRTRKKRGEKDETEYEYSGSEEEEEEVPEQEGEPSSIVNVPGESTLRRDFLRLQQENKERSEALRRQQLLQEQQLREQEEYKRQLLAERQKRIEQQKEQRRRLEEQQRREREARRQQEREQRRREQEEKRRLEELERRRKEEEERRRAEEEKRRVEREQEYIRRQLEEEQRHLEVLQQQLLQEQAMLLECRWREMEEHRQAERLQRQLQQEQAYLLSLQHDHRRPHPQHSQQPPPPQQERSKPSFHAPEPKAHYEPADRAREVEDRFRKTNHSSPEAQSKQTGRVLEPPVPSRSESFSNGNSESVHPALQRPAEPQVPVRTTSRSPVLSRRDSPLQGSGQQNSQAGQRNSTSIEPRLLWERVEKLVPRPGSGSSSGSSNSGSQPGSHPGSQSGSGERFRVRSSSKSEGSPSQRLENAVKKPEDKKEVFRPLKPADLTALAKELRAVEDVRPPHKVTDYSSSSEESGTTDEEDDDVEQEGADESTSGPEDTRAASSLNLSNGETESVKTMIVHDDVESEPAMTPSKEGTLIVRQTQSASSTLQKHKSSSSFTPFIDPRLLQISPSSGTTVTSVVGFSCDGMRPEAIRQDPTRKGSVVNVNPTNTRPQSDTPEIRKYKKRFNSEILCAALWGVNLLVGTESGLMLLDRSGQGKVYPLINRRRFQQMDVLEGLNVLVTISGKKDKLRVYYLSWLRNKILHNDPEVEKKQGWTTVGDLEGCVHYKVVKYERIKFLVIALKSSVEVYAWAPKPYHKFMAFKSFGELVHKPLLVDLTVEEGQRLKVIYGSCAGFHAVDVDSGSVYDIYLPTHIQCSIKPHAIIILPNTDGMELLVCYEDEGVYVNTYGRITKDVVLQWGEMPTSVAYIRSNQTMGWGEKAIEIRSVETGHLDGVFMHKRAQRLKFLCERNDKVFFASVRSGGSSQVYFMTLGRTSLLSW
Serine/threonine-protein kinase 26 (Homo sapiens), sequence (Q9P289 2-416 limits assumed): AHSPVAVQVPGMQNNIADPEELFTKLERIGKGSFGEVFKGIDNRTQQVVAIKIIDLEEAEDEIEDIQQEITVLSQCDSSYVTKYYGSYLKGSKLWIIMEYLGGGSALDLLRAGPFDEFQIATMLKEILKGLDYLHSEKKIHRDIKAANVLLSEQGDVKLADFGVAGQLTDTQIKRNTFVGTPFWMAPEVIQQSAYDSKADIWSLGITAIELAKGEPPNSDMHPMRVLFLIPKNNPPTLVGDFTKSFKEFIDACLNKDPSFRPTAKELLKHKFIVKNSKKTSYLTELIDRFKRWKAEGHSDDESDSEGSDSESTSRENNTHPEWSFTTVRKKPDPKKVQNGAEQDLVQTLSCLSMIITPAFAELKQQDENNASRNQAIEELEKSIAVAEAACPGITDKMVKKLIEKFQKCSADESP

Consider `CCn1c(-c2nonc2N)nc2c(C#CC(C)(C)O)nc(OC[C@@H](N)c3ccccc3)cc21`, for which the inhibition in experiment [1] is 14.1%; in experiment [2], -0.93%; in experiment [3], 3.8%; in [4], -1.26%; in experiment [5], 9.85%; in [6], -2.01%. The inhibition was 15.2% in [7], -1.88% in experiment [8], 11.8% in experiment [9] and 1.4% in experiment [10].

As to `Nc1nc(-c2ccccn2)c(-c2ccc3ncccc3n2)s1`, the inhibition in experiment [1] stood at 9.69%; in experiment [2], 2.95%; in experiment [3], 2.78%; in experiment [4], 5.37%; in experiment [5] it was 7.86%; in experiment [6], 5.62%. Also, the inhibition is 6.85% in [7], 5.79% in experiment [8], 6.4% in experiment [9] and -2.14% in [10].

As to `O=C(Nc1n[nH]c2nc(-c3ccco3)c(Br)cc12)C1CC1`, the inhibition in experiment [1] was 8.55%; in [2] it was 3.9%; in experiment [3], 3.63%; in [4] it was 5.14%; in experiment [5], 8.29%; in [6], 5.17%. Further, the inhibition in [7] is 4%; in [8], 6.08%; in [9] it was 5.58%; in [10], -1.82%.

For the molecule `Cc1ccc(NC(=O)c2ccnc(N3CCCC3)c2)cc1-c1ccc(C(=O)NCC2CC2)cc1`, the inhibition in [1] turned out to be 10.9%; in experiment [2], 5.95%; in experiment [3], 5.8%; in [4], 11.6%; in experiment [5], 10.5%; in [6], 8.79%. Also, the inhibition in [7] was 9.83%; in experiment [8], 9.39%; in experiment [9], 9.53%; in [10], 4.41%.

Regarding `COc1ccc(-c2nn3ncccc3c2-c2ccnc(Nc3ccc(Cl)c(C(F)(F)F)c3)n2)cc1`, the inhibition in experiment [1] was found to be 14.7%; in [2], 2.33%; in experiment [3], 1.56%; in experiment [4], 3.94%; in experiment [5], 10.2%; in experiment [6], 1.84%. In addition, the inhibition in experiment [7] amounted to 5.36%; in experiment [8], 2.73%; in experiment [9] it was 6.97%; in [10], 0.59%.

In the case of `Cn1cc(C=C2C(=O)Nc3cccnc32)c2ccccc21`, the inhibition is 29% in experiment [1]; 2.69% in experiment [2]; 7.29% in experiment [3]; 7.13% in experiment [4]; 23.6% in experiment [5]; 13.7% in [6]. Also, the inhibition amounted to 47.9% in experiment [7], 10.5% in experiment [8], 33.8% in experiment [9] and 1.41% in experiment [10].

As for `Nc1ncnc2occ(-c3ccc(NC(=O)Nc4cc(C(F)(F)F)cc(C(F)(F)F)c4)cc3)c12`, the inhibition was 5.19% in [1]; 0.93% in experiment [2]; 3.12% in experiment [3]; 5.87% in experiment [4]; -1.47% in experiment [5]; 3.59% in experiment [6]. Also, the inhibition is 6.92% in experiment [7], 4.8% in [8], 5.55% in [9] and -0.71% in [10].

`CC(=O)Nc1cccc(C#Cc2cncnc2Nc2ccc(OCc3cccc(F)c3)c(Cl)c2)n1`: the inhibition is 8.1% in experiment [1]; -0.39% in experiment [2]; -1.7% in experiment [3]; 0.33% in [4]; 10.7% in experiment [5]; 4% in experiment [6]. Moreover, the inhibition in [7] stood at 7.41%; in [8], 3.99%; in experiment [9], 8.13%; in experiment [10] it was 2.55%.

In the case of `COC(=O)Nc1nc2cc(Oc3ccc(NC(=O)Nc4cccc(C(=O)O)c4)cc3)ccc2[nH]1`, the inhibition in experiment [1] was found to be 5.9%; in experiment [2], 0.36%; in experiment [3], 0.97%; in experiment [4], 1.59%; in experiment [5], 4.38%; in experiment [6] it was 7.79%. In addition, the inhibition in experiment [7] is 11.2%; in experiment [8], 7.55%; in [9] it was 10.9%; in [10], 1.75%.

Regarding `CC1=C(C(=O)Nc2ccc3[nH]ncc3c2)C(c2ccc(F)cc2)NC(=O)N1` (stereo not given), the inhibition was found to be 11.1% in experiment [1]; 2.25% in [2]; 5.95% in [3]; 7.37% in experiment [4]; 13% in experiment [5]; 1.11% in experiment [6]. Besides, the inhibition in experiment [7] stood at 5.91%; in experiment [8], 1.29%; in experiment [9] it was 6.58%; in [10] it was 0.66%.

With `COc1cccc(-n2ncc3c(N/N=C/c4cccc(F)c4)ncnc32)c1`, the inhibition in experiment [1] turned out to be 35%; in experiment [2], 3.46%; in experiment [3], 3.27%; in experiment [4], 7.28%; in experiment [5], 25.8%; in experiment [6], 3.89%. For the same molecule, the inhibition in experiment [7] is 8.39%; in [8], 2.89%; in [9], 6.96%; in [10] it was -0.8%.

Regarding `COC(=O)Nc1nc2cc(Oc3cccc(NC(=O)Nc4cc(C(F)(F)F)ccc4F)c3)ccc2[nH]1`, the inhibition in experiment [1] was 4.32%; in experiment [2], 0.59%; in experiment [3], 0.38%; in experiment [4], 1.15%; in [5], 3.21%; in experiment [6], -1.6%. Besides, the inhibition is 0.24% in experiment [7], -1.24% in experiment [8], 0.17% in experiment [9] and 0.73% in [10].

Regarding `Fc1cccc(COc2ccc(Nc3ncnc4cc(-c5ccc[nH]5)sc34)cc2Cl)c1`, the inhibition came out at 13.9% in experiment [1]; 3.99% in experiment [2]; 3.24% in experiment [3]; 6.08% in experiment [4]; 12.7% in experiment [5]; 0.61% in experiment [6]. In addition, the inhibition in experiment [7] was 2.35%; in [8], 1.18%; in [9], 3.32%; in experiment [10], -0.07%.

On to `CCn1c(-c2nonc2N)nc2cncc(C(=O)N3CCNCC3)c21`, for which the inhibition in experiment [1] worked out at 4.49%; in experiment [2], 5.61%; in experiment [3] it was 4.93%; in experiment [4] it was 5.47%; in experiment [5], 6.02%; in [6], 3.69%. The inhibition in experiment [7] is 5.39%; in experiment [8] it was 8.73%; in [9] it was 8.25%; in [10], -0.22%.
